About 2,600 (16%) of roughly 16,000 compounds were called active. Inconclusive results (about 20%) are left out. Calls come from the whole dose curve; as a rule, active = well fitted curve in the direction sought with a large enough effect; inconclusive = small, poorly fitted or top-dose-only effect, or effect the other way; inactive = no such curve, though single readings can be large or run the other way. A selection follows.
target: Cytochrome P450 2D6 (Homo sapiens) (UniProt P10635); test: Cytochrome panel assay with activity outcomes; conditions: recombinant CYP, pro-luciferin dealkylation, luminescence, p450-cyp2d6; series mostly up to 57.1 µM; activity, negative = inhibition: at the top concentration
% is set by controls: 0 for no effect and ±100 for the full control effect.

Chain of Cytochrome P450 2D6 (Homo sapiens) (P10635 whole entry, looked up): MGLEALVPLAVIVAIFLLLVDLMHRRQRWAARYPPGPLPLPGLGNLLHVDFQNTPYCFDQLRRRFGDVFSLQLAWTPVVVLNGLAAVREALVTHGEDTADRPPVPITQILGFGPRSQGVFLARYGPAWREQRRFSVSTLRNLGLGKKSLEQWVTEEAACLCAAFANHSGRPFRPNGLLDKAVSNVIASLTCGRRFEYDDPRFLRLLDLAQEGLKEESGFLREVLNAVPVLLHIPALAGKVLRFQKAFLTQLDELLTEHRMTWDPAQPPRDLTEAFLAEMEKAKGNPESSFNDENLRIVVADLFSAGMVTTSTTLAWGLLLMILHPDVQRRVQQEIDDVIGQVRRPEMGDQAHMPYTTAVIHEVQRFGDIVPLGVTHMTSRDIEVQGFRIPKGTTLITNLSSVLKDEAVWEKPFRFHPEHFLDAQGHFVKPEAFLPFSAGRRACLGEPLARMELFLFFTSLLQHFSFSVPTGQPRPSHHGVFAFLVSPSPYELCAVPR

SMILES | activity, negative = inhibition | AC50
CCOC(=O)Cc1csc(NS(=O)(=O)c2ccccc2)n1 | -1.58% (inactive) | 
CN1CCc2nc(N)nc(-c3nc(N)nc4c3CN(C)CC4)c2C1 | 8.94% [at 11.4 µM] (inactive) | 
CCCc1nc(SCC(=O)NNC(=O)C2CCCCC2)c2ccccc2n1 | 7.9% (inactive) | 
O=C(Nc1ccc2c(c1)nc1n2CCN(C2CCCCC2)C1)NC1CCCCC1 |  | 12.6 µM (active)
C1=C(CN2CCOCC2)COc2c1cccc2OC[C@@H]1CNCCO1 | 3.78% (inactive) | 
Cc1cccc(N(NC(=O)C(C)(C)O)C(=O)c2ccccc2)c1 | 3.13% (inactive) | 
CCN(C(=O)Cn1c(=O)oc2ccccc21)c1cccc(C(F)(F)F)c1 | -17.9% (inactive) | 
Cc1oc(-c2ccccc2)cc1C(=O)Nc1ccc(N(C)C)cc1 |  | 7.94 µM (active)
COC(=O)N1CCC2(CC1)CCN(C(c1ccccc1)c1ccccc1)CC2 |  | 7.94 µM (active)
Cc1cccc(CN2CCN(CC(=O)O)C2=O)c1 | -7.44% (inactive) | 
COc1cc2c(cc1OC)CN(CC(=O)Nc1ccc3c(c1)OCO3)CC2 |  | 8.91 µM (active)
CCCCc1ccc(-c2nc(NC(=O)C3C4CCC(O4)C3C(=O)O)sc2C)cc1 (centres undefined) | -28.7% (inactive) | 
CCOc1c(OC(C)=O)ccc(/C=C2\N=C(SCC)SC2=O)c1[N+](=O)[O-] |  | 11.2 µM (active)
O=[N+]([O-])c1cccc(-c2nc(-c3cccs3)c(-c3cccs3)[nH]2)c1 |  | 15.8 µM (active)
Cc1nn(C(C)C(=O)N2CCc3ccccc32)c(C)c1[N+](=O)[O-] (centres undefined) | -3.76% (inactive) | 
CCCOc1ccccc1C1CC(=O)NC(C)=C1C(=O)OCC(C)C (centres undefined) | 34.2% (inactive) | 
CCC/C=C(\CCC)C(NC(=O)c1ccc(C(F)(F)F)cc1)c1ccc(C(F)(F)F)cc1 (centres undefined) | 0.53% (inactive) | 
CN(C)c1ccccc1CN1CCCN(Cc2ccccc2N(C)C)C1c1ccncc1 |  | 1.26 µM (active)
CSc1nc(Oc2ccc(=O)[nH]n2)nc(N(C)C)n1 | -21.1% (inactive) | 
O=C1[C@H]2[C@H]3[C@H](O)[C@H](O)C/C(=N/OC[C@@H](O)COCc4ccco4)[C@H]3CC[C@@H]2C(=O)N1Cc1ccc2c(c1)OCO2 | 3.67% [at 11.4 µM] (inactive) | 
CC(C)(C)C(=O)N(CCN(C(=O)C(C)(C)C)c1ccccc1)c1ccccc1 | 11.6% (inactive) | 
CCCCN(C(=O)NC(=O)Nc1ccccc1OCC)S(C)(=O)=O | -22.9% (inactive) | 
COc1ccc(/C(O)=C2/C(=O)C(=O)N(CCN3CCOCC3)C2c2ccc(C)cc2)cc1 (centres undefined) | 29.8% (inactive) | 
Cc1cc2nc(C3CCCN(C(=S)Nc4ccccc4)C3)[nH]c2cc1C (centres undefined) | -7.35% (inactive) | 
O=[N+]([O-])c1ccc2c(c1)S(=O)c1ccccc1-2 (centres undefined) | -5.2% [at 11.4 µM] (inactive) | 

SMILES | activity, negative = inhibition | AC50
O=C(c1c[nH]c(=O)n(-c2ccccc2)c1=O)N1CCc2ccccc21 | 1.94% (inactive) | 
Cn1ncc(C#N)c1/N=C/N1CCCCCC1 | 3.27% (inactive) | 
Cc1cc([N+](=O)[O-])nn1Cc1ccccc1F | -8.89% (inactive) | 
C#CCCCO/N=C1/C[C@@H](O)[C@@H](O)[C@@H]2[C@@H]3C(=O)N(C4CCCCC4)C(=O)[C@H]3CC[C@@H]12 | 13% [at 11.4 µM] (inactive) | 
COc1ccccc1CN1CCC2(CC1)CCN(C(C)=O)CC2 |  | 5.01 µM (active)
NC(=O)Nc1n[nH]c(-c2ccccc2)n1 | 9.86% [at 11.4 µM] (inactive) | 
O=C(NCCc1ccc(Cl)cc1)C1CCN(S(=O)(=O)N2CCC3(CC2)OCCO3)CC1 |  | 14.1 µM (active)
COc1ccc(C(=O)N2CCC[C@@]3(CCN(C(=O)NC(C)C)C3)C2)cc1 | -13.3% (inactive) | 
CCC/C=C(\CCC)C(NC(=O)c1cccs1)c1ccc(C(=O)OC)cc1 (centres undefined) | -6% (inactive) | 
CCCCC[C@H](CC(=O)NO)C(=O)N[C@@H](C(=O)N1CCC[C@H]1CO)C(C)C | -6.29% (inactive) | 
CN(C)Cc1ccccc1-c1ccc2ncnc(NCc3ccccc3)c2c1 |  | 7.94 µM (active)
CCC/C=C(\CCC)C(NC(=O)OCC(C)C)c1ccc(C(=O)OC)cc1 (centres undefined) | -9.01% (inactive) | 
O=c1oc2c(CN3CCOCC3)c(O)ccc2c2ccccc12 |  | 2 µM (active)
CC(=O)OC[C@@H]1O[C@@H](O/N=C2/C[C@@H](O)[C@@H](O)[C@@H]3[C@@H]4C(=O)N(Cc5ccccc5)C(=O)[C@H]4CC[C@@H]23)[C@H](OC(C)=O)[C@H](OC(C)=O)[C@@H]1OC(C)=O |  | 3.98 µM (active)
O=C(N/N=C/c1cccc(C(F)(F)F)c1)C1CCN(c2ncc(C(F)(F)F)cc2Cl)CC1 | 25.5% (inactive) | 
CCOC(=O)CSc1n[nH]c(-c2cccnc2)n1 | 20% (inactive) | 
COc1ccc2oc(=O)c(NC(=O)C3CCCCC3)cc2c1 | 21.2% (inactive) | 
CCn1c(CCCc2nc3c([nH]2)c(=O)n(C)c(=O)n3C)nc2c1c(=O)n(C)c(=O)n2C | 8.15% [at 11.4 µM] (inactive) | 
CCc1sc(-c2c(C#N)c(N)nc3c2CCCCCC3)cc1[N+](=O)[O-] | -11.8% (inactive) | 
CCOc1cc(C2CC(=O)c3c(ccc4ccccc34)N2)ccc1O (centres undefined) | -0.911% (inactive) | 
O=C(CN1C(=O)c2cccc3cccc(c23)C1=O)N1CCCCCC1 | -21.8% (inactive) | 
CC1CCN(CC(=O)Nc2cccc([N+](=O)[O-])c2)CC1 |  | 5.62 µM (active)
COc1ccccc1-c1cc(N(C)Cc2ccco2)ncn1 |  | 12.6 µM (active)
CN1CCN(Cc2nc3cccc4c3c([n+]2[O-])-c2ccccc2-4)CC1 | -3.37% [at 11.4 µM] (inactive) | 
CCc1c(C)nc2ccc(Br)cc2c1Cl |  | 12.6 µM (active)

SMILES | activity, negative = inhibition | AC50
COc1cccc(Nc2ncc3nc(C)c(=O)n(CCC#N)c3n2)c1 | -5.84% (inactive) | 
Cc1ccc(-c2csc(NC(=S)NC(=O)/C=C/c3ccco3)n2)cc1 | 15.4% (inactive) | 
Nc1cc(N)nc(SCC(=O)NNC(=O)c2ccc(Cl)cc2)n1 | 5.53% (inactive) | 
Clc1ccccc1-c1nc(N/N=C/c2cccnc2)c2ccccc2n1 | -26.2% (inactive) | 
O=C(CSc1nc2ccccc2o1)N1c2ccccc2Sc2ccc(Cl)cc21 | 5.14% (inactive) | 
Fc1cccc(Cl)c1CSc1ncn[nH]1 | 7.01% (inactive) | 
CC(=O)N1CCC2(CC1)CCN(C(c1ccccc1)c1ccccc1)CC2 |  | 7.94 µM (active)
CS(=O)(=O)N1CCC[C@@]2(CCN(c3ccncc3)C2)C1 | -1.64% (inactive) | 
CCc1ccc(-c2cc(C(F)(F)F)n3nc(C(=O)Nc4cnn(Cc5ccccc5C)c4)cc3n2)s1 | 9.44% (inactive) | 
COc1ccc(-c2nn(-c3ccccc3)cc2/C=N/NC(=O)c2ccc3c(c2)OCO3)cc1 | -26.4% (inactive) | 
Cc1cc2cc3c(C)cc(=O)oc3c(C)c2o1 | 2.76% [at 25.6 µM] (inactive) | 
COc1ccc(C2/C(=C(/O)c3ccc4c(c3)CC(C)O4)C(=O)C(=O)N2CCN2CCOCC2)cc1 (centres undefined) | 17.8% (inactive) | 
CCCC[C@@H]1C[C@H]1C(NC(=O)c1cccs1)c1ccc(-c2ccccc2)cc1 (some centres undefined) | 4.23% (inactive) | 
N/C(=N\O)c1cn([C@@H]2O[C@@H](CO)[C@H](O)[C@@H]2O)c2ncnc(NO)c12 | 14.4% [at 11.4 µM] (inactive) | 
CCOC(=O)C1=NNC2(c3ccc(Cl)cc3)C(=O)N(c3cc(C)cc(C)c3)C(=O)C12 (centres undefined) | -3.78% (inactive) | 
COc1cnc(-c2ccccc2)nc1Oc1cccc(C)c1 | 22.2% (inactive) | 
CCCCNC(=O)C1CCN(Cc2ccccn2)CC1 |  | 8.91 µM (active)
Cc1nc2cccc([N+](=O)[O-])c2n1CCCN(C)C | 3.67% [at 11.4 µM] (inactive) | 
CCOC(=O)C1=C(C)NC2=C(C(=O)C(C(=O)OCC)C(c3ccc(OC)cc3)C2)C1c1ccccn1 (centres undefined) | -8.45% (inactive) | 
CC[C@H](CO)NCCN[C@@H](CC)CO | 2.22% [at 25.6 µM] (inactive) | 
CN(C)CC(O)COc1cccc(OCC(O)CN(C)C)c1 (centres undefined) | -5.6% (inactive) | 
COCC(=O)N1CCC2(CC1)CCN(C(=O)Nc1cccc(F)c1)CC2 | 3.22% (inactive) | 
CNC[C@@H](SC)c1ccc(O)c(O)c1 | 2.56% [at 11.4 µM] (inactive) | 
O=C(OCc1ccccc1)/C(=C/c1ccc(Cl)cc1)NC(=O)c1ccccc1Cl | 3.78% (inactive) | 
CS(=O)(=O)Nc1cccc(-c2nc(NCc3cccs3)c3ccccc3n2)c1 |  | 10 µM (active)

SMILES | activity, negative = inhibition | AC50
CN(C)CCN(Cc1ccc(Cl)cc1)c1ccccn1 |  | 0.02 µM (active)
CCn1c(SCc2ccc(C)cc2)nnc1-c1nn(-c2ccccc2)ccc1=O | -12.7% (inactive) | 
CCSc1nnc(NC(=O)COc2ccc3ccccc3c2)s1 | -5.34% (inactive) | 
C/C(Cl)=C/CSc1nnc2n(N)c(=O)c3ccccc3n12 | -14.6% (inactive) | 
C1CCc2c(nc3nnnn3c2NC2CCCC2)C1 | -12.2% (inactive) | 
CSc1nnc(-c2cc3c(-c4ccccc4)nn(C)c3s2)n1C | 0.173% (inactive) | 
CCN(CC)c1ccc(NC(=O)CN2CCN(c3ccccc3F)CC2)cc1 | -23.1% (inactive) | 
COc1cccc(-c2cc(C(F)(F)F)nc(N3CCOCC3)n2)c1 | -15% (inactive) | 
COC(=O)c1nn(-c2ccccc2)c(=O)cc1Oc1ccccc1 | -9.53% (inactive) | 
CN(C)c1ccc(-c2nc(N(C)Cc3ccco3)c3ccccc3n2)cc1 |  | 12.6 µM (active)
COC(=O)c1cccc(NC(=O)/C=C/c2cccc([N+](=O)[O-])c2)c1 | -0.318% (inactive) | 
COc1ccc(/C=C\C(=O)Nc2ccccc2C(=O)O)cc1OC | -0.45% (inactive) | 
C#CCCCO/N=C1/C[C@@H](O)[C@@H](O)[C@@H]2[C@H]3C(=O)N(c4ccc(F)cc4F)C(=O)[C@@H]3CC[C@H]12 | -3.2% [at 11.4 µM] (inactive) | 
O=C(Oc1ccccc1[N+](=O)[O-])c1cccnc1 | -12.6% (inactive) | 
CO[C@H]1COC(=O)[C@H](C)NC(=O)C/C=C\[C@@H](C)[C@@H](NS(=O)(=O)c2ccc(C)cc2)COC(=O)C/C=C\[C@@H]1C | 6.92% [at 11.4 µM] (inactive) | 
COc1ccccc1CNc1cc(-c2ccccc2Cl)ncn1 |  | 12.6 µM (active)
CC(C)(C)OC(=O)N1CCCC1C(=O)NCCc1ccccc1 (centres undefined) | -28.5% (inactive) | 
O=C(/C=C/c1ccc2ccccc2c1)c1ccoc1 | -5.53% (inactive) | 
CS(=O)(=O)Nc1ccc(S(=O)(=O)N2CCOCC2)cc1 | 4.02% (inactive) | 
CC[C@H](C)C(=O)O[C@@H]1C[C@H](C)C=C2C=C[C@H](C)[C@@H](CC[C@H]3C[C@@H](O)CC(=O)O3)[C@H]21 |  | inactive
CCOc1ccc(/C=N/Nc2nc(N3CCCC3)nc(N3CCCC3)n2)cc1OC | -3.09% (inactive) | 
Cc1cccc(NC(=S)N(CCc2nc3cc(C)c(C)cc3[nH]2)Cc2cccnc2)c1 |  | 3.16 µM (active)
CCOC(=O)c1c2c(n3ccccc13)C(=O)c1ccccc1C2=O | 5.34% [at 11.4 µM] (inactive) | 
Cc1ccccc1OCC(O)Cn1c(NCc2ccccc2)nc2c1c(=O)[nH]c(=O)n2C (centres undefined) | -3.75% (inactive) | 

Reference: PubChem BioAssay AID1851 (National Center for Advancing Translational Sciences (NCATS), 2009)
